# According to PubChem BioAssay (EPA / NIEHS):
# Several values for one entry are separate records, joined by “and”; a condition that tells them apart may be missing. Equal entries are not always repeated. Inconclusive results are not listed. Activity calls are given as the source filed them. Rule for the calls, unless noted: active = hit-call score of the fitted dose curve at least 0.9, where 1 is the maximum; inactive = score below 0.9.
# How the values were obtained:
# [1] = IUF_NPC2-5_cell_number_120hr: Cell Number Assessment at 120 hours in the Leibniz Research Institute for Environmental Medicine (IUF) Neural Progenitor Cell Migration and Differentiation Assay (NPC2-5) (AID 2284308);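 note: count of Hoechst-stained nuclei in migration zone around plated human neural progenitor spheres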
# How it was run: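 Hoechst-stained nuclei within the migration area were counted by automated high content imaging after 120 h. Single hNPC spheres differentiated on poly-D-lysine/laminin in DMEM/F12 (3:1) with 1% N2, compound present throughout, DMSO ≤0.1%.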
# [2] = IUF_NPC2-5_viability_120hr: Viability Assessment at 120 hours in the Leibniz Research Institute for Environmental Medicine (IUF) Neural Progenitor Cell Migration and Differentiation Assay (NPC2-5) (AID 2284312)
# How it was run: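 Human fetal (GW 16-19) neural progenitor spheres of 0.3 mm were plated on poly-D-lysine/laminin in N2 differentiation medium and exposed from day 0 for 120 h, with half-medium refresh at day 3. Viability was read as alamar blue resazurin-to-resorufin fluorescence against DMSO.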
# [3] = CCTE_Mundy_HCI_iCellGluta_NOG_NeuriteLength: CCTE's Neurite Outgrowth Assay in iCellGluta cells for Neurite Length, Mundy Lab (AID 2284318; active = hit-call score of the fitted dose curve at least 0.9, where 1 is the maximum)
# How it was run: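 Automated high-content imaging of betaIII-tubulin (Alexa Fluor-488) and Hoechst-stained cells gave neurite length, normalized to the DMSO baseline.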
# [4] = system: IYD (gene 389434); assay: CCTE_GLTED_hIYD: CCTE's human Iodotyrosine Deiodinase (xIYD) Inhibition Assay, Great Lakes Toxicology and Ecology Division (GLTED) Lab (AID 2284317; active = hit-call score of the fitted dose curve at least 0.9, where 1 is the maximum;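 note: cell-free human IYD enzyme made in baculovirus insect cells; iodide freed from monoiodotyrosine measured by cerium arsenite color change at 420 nm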)
# How it was run: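 Absorbance change at 420 nm from the iodide-catalysed cerium-arsenic reaction reports free iodide released by human IYD from monoiodotyrosine. Enzyme, substrate and chemical are incubated 3 h; loss of signal is fitted relative to DMSO baseline.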
# [5] = VALA_TUBHUV_Agonist_CellCount: Viability Assessment in the VALA Sciences human Umbilical Vein Endothelial Tubule Formation (TUBHUV) Agonism Assay (AID 2284309; active = hit-call score of the fitted dose curve at least 0.9, where 1 is the maximum)
# How it was run: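 HUVEC co-cultured 1:3 with HDF for 3 days in 10 ng/ml VEGF, then compounds added in VEGF medium for a further 3 days (72 h). Nuclear-stain/CD31 imaging cell count. Positive-direction fit versus 0.1% DMSO vehicle.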
# [6] = VALA_TUBIPS_Antagonist_TubuleLength: VALA Sciences human iPS-derived Endothelial Tubule Formation (TUBIPS) Antagonist Assay (AID 2284313; active = hit-call score of the fitted dose curve at least 0.9, where 1 is the maximum)
# How it was run: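 Cells grown 3 days with 10 ng/ml VEGF, then exposed to compounds in VEGF medium for another 3 days. After fixation, nuclear stain and CD31 immunofluorescence imaging gave mean total tubule length against 0.1% DMSO; suramin (100 uM) inhibition control.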
# [7] = VALA_MIGHUV2_WoundArea: VALA Sciences human Umbilical Vein Endothelial Cell Migration (MIGHUV) Assay, Area of Scratch Wound after Recovery (AID 2284316; active = hit-call score of the fitted dose curve at least 0.9, where 1 is the maximum)
# How it was run: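 HUVEC seeded at 9000 cells/well, scratched after 24 h; test chemical added within 30 min, 6-point concentration response in triplicate (0.1% DMSO vehicle). After 24 h wound recovery, cells fixed and Hoechst-stained nuclei in wound area imaged; Cytochalasin D reference control.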
# [8] = VALA_MIGHUV2_Bcatenin: VALA Sciences human Umbilical Vein Endothelial Cell Migration (MIGHUV) Assay, Nuclear Translocation of beta-Catenin after Recovery (AID 2284315; active = hit-call score of the fitted dose curve at least 0.9, where 1 is the maximum)
# Protocol: VALA_MIGHUV2_BCatenin is a cell-based, multiplexed assay that uses umbilical vein-derived endothelial cells (HUVEC). Measurements were taken 24 hours after chemical dosing in a 96-well plate.VALA_MIGHUV2_Bcatenin is the one of two assay components measured from the VALA_MIGHUV2 assay. It is designed to make measurements of nuclear translocation of CTNB, a form of morphology reporter, as detected with fluorescence intensity signals by HCS Fluorescent Imaging technology.Data from the assay component VALA_MIGHUV2_BCatenin was analyzed at the endpoint, VALA_MIGHUV2_BCatenin, in the positive analysis fitting direction relative to DMSO as the negative control and baseline of activity. Using a type of morphology reporter, gain-of-signal activity can be used to understand developmental effects. To generalize the intended target to other relatable targets, this assay endpoint is annotated to the neurodevelopment intended target family, where the subfamily is migration.
# (§1) Cells were seeded on 384-well microplates (day-0) at a density of 9000 cells per well for detection of wound area recovery or 4000 cells per well for detection of beta-catenin (CTNB) immunoreactivity and incubated in Endothelial Cell Growth Medium (CAI, San Diego; catalog 211-500). After 24 hours of culture, the HUVEC plates were scratched using a custom scratch head with the Bravo liquid handling system. […]
# [9] = VALA_TUBHUV_Antagonist_CellCount: Viability Assessment in the VALA Sciences human Umbilical Vein Endothelial Tubule Formation (TUBHUV) Antagonism Assay (AID 2284310; active = hit-call score of the fitted dose curve at least 0.9, where 1 is the maximum)
# How it was run: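 HUVEC co-cultured with HDF (1:3) 3 days in 10 ng/ml VEGF, then 3 days with compounds in VEGF medium. Fixed, nuclear stain and CD31 immunofluorescence, imaged; cell counts fitted versus 0.1% DMSO, loss of signal read as lower viability.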
# [10] = VALA_MIGHUV2_CellCount: Viability Assessment in the VALA Sciences human Umbilical Vein Endothelial Cell Migration (MIGHUV) Assay, Area of Scratch Wound after Recovery (AID 2284314; active = hit-call score of the fitted dose curve at least 0.9, where 1 is the maximum)
# Protocol: VALA_MIGHUV2_BCatenin is a cell-based, multiplexed assay that uses umbilical vein-derived endothelial cells (HUVEC). Measurements were taken 24 hours after chemical dosing in a 96-well plate.VALA_MIGHUV2_CellCount is the one of two assay components measured from the VALA_MIGHUV2 assay. It is designed to make measurements of viability, a form of viability reporter, as detected with fluorescence intensity signals by HCS Fluorescent Imaging technology. Data from the assay component VALA_MIGHUV2_CellCount was analyzed at the endpoint, VALA_MIGHUV2_CellCount, in the positive analysis fitting direction relative to DMSO as the negative control and baseline of activity. Using a type of viability reporter, loss-of-signal activity can be used to understand viability. To generalize the intended target to other relatable targets, this assay endpoint is annotated to the cell cycle intended target family, where the subfamily is cell count.
# as §1, with “system. This created a 'wound' area without cells in each well.” for “system.”
structure (smiles),measurement,setting,value
COP(=O)(OC)OC(Br)C(Cl)(Cl)Br (stereo not given),AC50,[1],25700 nM (active)
same,outcome,[2],inactive
same,AC50,[3],13500 nM (active)
CCOP(=O)(NC(C)C)Oc1ccc(SC)c(C)c1 (stereo not given),outcome,[1],inactive
same,outcome,[2],inactive
same,outcome,[3],inactive
CCOP(=S)(OCC)OC(Cl)C(Cl)(Cl)Cl (stereo not given),outcome,[1],inactive
same,outcome,[2],inactive
same,outcome,[3],inactive
CCCCSP(=O)(SCCCC)SCCCC,outcome,[1],inactive
same,outcome,[2],inactive
same,outcome,[4],inactive
same,outcome,[3],inactive
COP(=O)(NC(C)=O)SC (stereo not given),outcome,[1],inactive
same,outcome,[2],inactive
CCCOCC(=Nc1ccc(Cl)cc1C(F)(F)F)n1ccnc1,outcome,[4],inactive
COP(=O)(OC)C(O)C(Cl)(Cl)Cl (stereo not given),outcome,[1],inactive
same,outcome,[2],inactive
CON=C(C(=O)OC)c1ccccc1CON=C(C)c1cccc(C(F)(F)F)c1,outcome,[1],inactive
same,outcome,[2],inactive
same,AC50,[3],13300 nM (active)
CCOP(=S)(OCC)SCCSCC,outcome,[1],inactive
same,outcome,[2],inactive
CCOP(=S)(Oc1cnc(C(C)(C)C)nc1)OC(C)C (stereo not given),outcome,[1],inactive
same,outcome,[2],inactive
same,AC50,[3],21000 nM (active)
C=C(C)[C@H]1Cc2c(ccc3c2O[C@@H]2COc4cc(OC)c(OC)cc4[C@@H]2C3=O)O1,AC50,[1],1.41 nM (active)
same,AC50,[2],267 nM (active) and 1.57 nM (active)
same,AC50,[3],121 nM (active)
CC1=NNC(=O)N(/N=C/c2cccnc2)C1,outcome,[1],inactive
same,outcome,[5],inactive
same,outcome,[2],inactive
same,outcome,[6],inactive
same,outcome,[7],inactive
same,outcome,[3],inactive
C[N+]1(C)CCCCC1,outcome,[1],inactive
same,outcome,[2],inactive
S=C1NCCN1,outcome,[1],inactive
same,outcome,[2],inactive
same,outcome,[6],inactive
same,outcome,[8],inactive
same,outcome,[7],inactive
same,outcome,[3],inactive
O=[N+]([O-])c1cc(C(F)(F)F)c(Cl)c([N+](=O)[O-])c1Nc1ncc(C(F)(F)F)cc1Cl,AC50,[1],1100 nM (active)
same,outcome,[5],inactive
same,outcome,[9],inactive
same,AC50,[2],1.4 µM (active)
same,outcome,[10],inactive
same,AC50,[3],714 nM (active)
CCOP(=S)(OCC)Oc1ccc([N+](=O)[O-])cc1,outcome,[3],inactive
